HSF1 activator – increases HSF-1 driven luciferase reporter signal. AID 504408. activation, % at 9 µM. 300,000 compounds, 1.7% hits. NIH3T3-HGL HSF-1 luciferase reporter, MG132, 8 h; 100% = twice DMSO control signal;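 active = mean replicate activation of at least 50% with a set share of replicates each reaching 50%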
AHR activator – activates the human aryl hydrocarbon receptor. activation, % at 5 µM. 320,000 compounds, 2.5% hits. AID 2796. AHR-responsive luciferase reporter cells, luminescence; in the data active = activation above about 47%
NR0B1 inh – inhibitors of human orphan nuclear receptor DAX1 (NR0B1). P51843. HEK293 Gal4-DAX1 luciferase reporter, luminescence. inhibition, % at 6.75 µM. 340,000 compounds, 0.99% hits. AID 504766;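 active = inhibition above the mean over all tested compounds plus 3 SD, cut at about 4.2% in these data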;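 note: inhibition shows as a rise in luminescence from relieved DAX1 repression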
Target sequence (P51843 207-470 limits assumed): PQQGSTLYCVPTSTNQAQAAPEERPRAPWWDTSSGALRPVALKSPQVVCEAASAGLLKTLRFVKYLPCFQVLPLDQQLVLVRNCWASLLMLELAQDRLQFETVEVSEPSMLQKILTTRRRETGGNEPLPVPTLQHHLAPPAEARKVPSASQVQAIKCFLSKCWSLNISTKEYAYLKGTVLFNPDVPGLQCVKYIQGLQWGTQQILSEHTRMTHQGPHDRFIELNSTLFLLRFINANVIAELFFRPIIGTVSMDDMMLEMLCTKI
FXN GAA850 act – frataxin GAA850 promoter activation. activation, % at 6 µM. HEK293 lucGAA850 FXN promoter luciferase reporter, 24 h; percent of 10 µM SAHA response. AID 540364. 360,000 compounds, 0.56% hits;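 active = activation above the average of all compounds screened plus 3 SD, cutoff fixed separately per campaign, cut at about 7.5% in these data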
HSF1 inh – HSF1 inhibition; NIH3T3-HGL HSE-luciferase, MG132-induced, luminescence 8 h; active compounds read low; activity change, negative = inhibition, % at 7.5 µM (by protocol); 300,000 compounds, 0.77% hits; AID 2098;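 active = more than half of replicate wells show activity change below -50%, luminescence cut by over half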;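 note: luciferase reports HSF-1 transcriptional activity via heat shock element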
Numbers stand for hits; 0 = inactive; - = not tested or not shown. Most compounds without a hit are left out; they make up all but 5.4% or so of the library.

SMILES	HSF1 activator	AHR activator	NR0B1 inh	FXN GAA850 act	HSF1 inh
O=C(CN1c2ccccc2Sc2ccccc21)N/N=C/c1ccc(Cl)cc1	61	0	-	0	0
CC(=O)Nc1ccc(-c2csc(N/N=C\c3ccncc3)n2)cc1	0	61	-	0	0
CC(C)=CCCC1(C)C=Cc2c(c(C)cc3c2[nH]c2cc(O)ccc23)O1 (stereo not given)	0	0	4.9	0	0
COCCOC(=O)c1c(NC(=O)CSc2cccc[n+]2[O-])sc(C(N)=O)c1C	72	0	0	0	0
CCCC(C)NC(=O)Cc1ccc(S(=O)(=O)N2CCOCC2)s1 (stereo not given)	-	0	0	0	-
COc1ccc(Br)cc1CNC(=O)CN1C(=O)C(c2ccccc2)Oc2cccnc21 (stereo not given)	0	0	0	0	0
Cc1cc(NC(=O)COC(=O)[C@H](Cc2ccccc2)NC(=O)c2ccco2)no1	-	-	0	0	-
Cc1ccc(S(=O)(=O)N2CCN(C(=O)CNC(=O)c3ccc(Cl)cc3)CC2)cc1	-	0	0	0	-
CCOC(=O)CC(NC(=O)c1cccc2c1C(=O)N(Cc1cccnc1)C2)c1ccc(OC(C)C)cc1 (stereo not given)	0	0	0	0	0
CN(C)S(=O)(=O)c1ccc(C(=O)NCCN2C(=O)S/C(=C\c3cccnc3)C2=O)cc1	0	0	0	0	0
Cc1ccc(C)c(NC(=O)CSc2nc3ccc(N4C(=O)c5ccccc5C4=O)cc3s2)c1	0	0	0	0	0
Cc1ccccc1-n1c(SCC(=O)Nc2ccccc2Cl)nc2n[nH]c(C)c2c1=N	0	62	0	0	0
Cc1cc(/C=C2\NC(=O)N(Cc3ccc(Cl)cc3)C2=O)c(C)n1C	-	0	0	0	-
CC(=O)Nc1ccc(S(=O)(=O)NC2(C(F)(F)F)NC(=O)N(CC(C)C)C2=O)cc1 (stereo not given)	0	58	0	0	0
CCN(CC)CCN(C(=O)CCS(=O)(=O)c1ccccc1)c1nc2cc3c(cc2s1)OCO3	0	0	0	0	0
CC(C)(C)OC(=O)N1CCN(C(=O)c2[nH]cnc2C(=O)NCC(=O)OCc2ccccc2)CC1	0	0	0	0	-88
COc1ccccc1C=NN=C(N)C(N)=NN=Cc1ccccc1OC	-	-	0	0	-
COc1ccccc1NC(=O)Nc1nc(CC(=O)N2CCN(c3ccccc3)CC2)cs1	62	0	0	0	0
Cc1ccc(CCNC(=O)Cn2cccc2)cc1	52	0	0	0	0
COC(=O)C/C=N/N=C1/NC(=O)/C(=C/C(=O)O)S1	0	0	0	0	0
O=C(NCC1CCCO1)C1CCCN(S(=O)(=O)c2ccc(Cl)cc2)C1 (stereo not given)	0	0	0	0	0
COc1ccccc1NC(=O)Nc1nc(CC(=O)Nc2ccc(F)cc2)cs1	0	0	0	0	0
COc1ccc2[nH]c(-c3ccccc3)cc2c1	0	0	4.2	0	0
Cc1cc(C)c(CN2CCN(CCCn3ccc(NC(=O)OCc4ccccc4)nc3=O)CC2)c(C)c1	-	-	0	0	-
O=C(NN1C(=O)NC2(CCCCC2)C1=O)c1ccc(Cl)c(Cl)c1	-	0	0	0	-
SMILES	HSF1 activator	AHR activator	NR0B1 inh	FXN GAA850 act	HSF1 inh
O=C(CN1C(=O)NC2(CCCC2)C1=O)Nc1ccc(OC(F)(F)F)cc1	0	0	9.7	0	0
CN(C)CCCNC(=S)N(CCO)Cc1cc2cc3c(cc2[nH]c1=O)OCO3	0	0	0	0	0
COCCOCCn1c(/C=C/c2ccccc2)nc2ccccc21	60	0	0	0	0
COC(=O)c1cc2c(n1S(=O)(=O)c1ccc(C)cc1)C(=O)C(=O)c1[nH]cc(C(=O)OCc3ccccc3)c1-2	-	-	0	0	-
O=C(CSc1ccc2ccccc2n1)NCc1ccc2c(c1)OCO2	0	64	0	0	0
Cc1nc2nc(-c3ccccc3)nn2c(C)c1Cl	0	55.4	0	0	0
Cc1noc(C)c1COC(=O)c1ccccc1Oc1ccccc1	57	0	0	0	0
CCn1c(NC(=O)c2ccccc2)nc2ccccc21	0	0	-	0	0
COc1ccc2sc(-c3ccc(N(C)C)cc3)c(C#Cc3cncn3C)c2c1	-	71.2	0	0	-
CC(N1CCOC1=O)S(=O)(=O)c1ccccc1 (stereo not given)	0	0	0	0	-76.4
C=CCn1c(SCC(=O)Nc2ccc(O)cc2)nc2sc(CC)cc2c1=O	0	0	0	0	0
Cc1cccc(N(CC(=O)NC2CCCCC2)C(=O)CCCC(=O)Nc2ccccn2)c1C	0	0	0	0	0
c1ccc2c3c([nH]c2c1)-c1[nH]ncc1CC3	0	0	0	0	0
CC1(C)Nc2ccccc2C(=O)N1c1ccc(Br)cc1	0	59.0	9.2	0	0
Cc1oncc1-c1csc(-c2ccccc2Cl)n1	0	0	0	0	0
O=S(=O)(NCCc1ccccc1)c1ccc(Cl)nc1	0	0	0	0	0
Cc1ccc(C(=O)OC(C)CN2CCN(C)CC2)cc1 (stereo not given)	0	0	0	0	0
COc1ccc(Nc2nc(N)nc(CSc3n[nH]c(-c4ccccc4)n3)n2)cc1	0	49	0	0	0
Cc1ccc(-n2cc(CNCCN3CCOC3=O)c(-c3cccc(C)c3)n2)cc1	69	0	0	0	0
CC(=O)C1=C(O)C(=O)OC1c1ccc(C)cc1 (stereo not given)	0	0	0	0	0
C/C(=N\N=C(N)N)c1ccc(C)c(C)c1	0	59.4	0	0	0
C=CCn1c(=S)[nH]c2cc(C(=O)N3CCN(c4ccccc4OC)CC3)ccc2c1=O	-	0	0	0	-
O=C(NNc1c2ccccc2nc2ccccc12)c1ccc(O)cc1	0	0	0	0	0
S=C(NCc1ccccc1)NCc1ccccc1Cl	-	-	0	0	-
O=C(c1cccs1)N1CCC(c2nc3c(nnn3Cc3ccccc3Cl)c(=O)[nH]2)CC1	0	0	0	0	0
SMILES	HSF1 activator	AHR activator	NR0B1 inh	FXN GAA850 act	HSF1 inh
CCCC1=Nc2cc(C(=O)NCCCN3CCOCC3)ccc2Sc2ccccc21	0	0	0	0	0
COc1ccc(C)cc1Nc1n[n+](-c2ccccc2)c(-c2ccc(C(=O)O)cc2)s1	0	48.2	0	0	0
COc1ccc(C2=Nn3c(nnc3-c3ccccn3)SC2)cc1OC	0	0	0	0	0
Cc1cc(C(=O)COC(=O)c2ccccc2O)c(C)n1Cc1cccs1	0	0	0	0	-90
Cc1ccnc(NC(=O)CNC(=O)c2sc3ccccc3c2Cl)c1	0	0	0	0	0
COc1ccc(C2/C=C\CN(Cc3ccco3)CC(=O)N2Cc2ccc(F)cc2)cc1 (stereo not given)	-	0	0	0	0
CC(/C=C/c1ccc2c(c1)OCO2)=N/NC(=O)c1cccnc1	0	0	0	0	0
O=C(NCc1ccco1)c1ccc2nc([C@@H]3O[C@H](CO)[C@H](O)[C@H](O)[C@H]3O)[nH]c2c1	-	-	-	0	-
Nc1c(-c2ccc(Cl)cc2)cnn1-c1cc(C(F)(F)F)cc(C(F)(F)F)c1	0	0	0	0	0
Cc1cc(C)n2nc(N)c(N=Nc3cccc(Cl)c3)c2n1	56	0	0	0	0
Cn1cnc2cc(NCc3ccc(Cl)cc3)ccc21	66.4	55.9	0	0	0

High-throughput results from PubChem.
